Laboratory results reported in PubChem BioAssay (NCI).
Several values for one entry are separate records, joined by “and”; a condition that tells them apart may be missing. Equal entries are not always repeated. This is part of a sample that, as a whole, favours compounds with a hit. Of some 83,000 tested, about 20% had one in any assay.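 Step 1: grow cells in 96-well plates. Step 2: add test compound at a single concentration. Step 3: incubate 48 h. Step 4: record percent growth.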 Activity calls are given as the source filed them.

Each molecule was assayed on HT29 colon (assay: NCI-60 one-dose screen, 48 h (100 = growth as untreated, 0 = no growth, -100 = all killed)). Details: 10 µM.
Procedure: Growth inhibition of the HT29 human tumor cell line is measured as a screen for anti-cancer activity. Cells are grown in 96 well plates and exposed to the test compound for 48 hours. Compounds are tested at a single concentration, which is 10^-5 M for most compounds. The reported endpoint is percent growth (GI% or GIPRCNT), where numbers from 0 - 100% represent growth inhibition, and numbers from -100% - 0 represent cell death. For example, a value of 40 represents 60% growth inhibition. A value of 0 means no net growth occurred over the course of the experiment. A value of -40 indicates 40% of cells at the beginning of the experiment died by the end of the experiment. A value of -100 means all cells are dead at the end of the experiment.
NCI-60 Human Tumor Cell Lines Screen was performed using the standard one-dose NCI protocol, which is described in more detail at https://dtp.cancer.gov/discovery_development/nci-60/default.htm.
Compounds with GIPRCNT values below 10 were considered active. Activity score was based on GIPRCNT using the following formula: […]
Score is 0 for GIPRCNT values of 100 or above, 50 for GIPRCNT values of 0, and 100 for GIPRCNT values of -100.

Structure (SMILES)	growth
CC(=O)/C=C/c1ccc(N(C)Cc2ccc(C(C)(C)C)cc2)cc1	78.1% (inactive)
O=C(/C=C/c1cccc(Oc2ccc(Cl)cc2)c1)c1ccccc1	84.2% (inactive)

Same assay, conditions: 10 µM unless noted

Structure (SMILES)	growth
CCN(CC)CCCN1C(=O)c2c(c(C)c3c(oc4cc(OC)ccc43)c2C)C1=O	86.9% (inactive)
COc1c(NC=O)c2c(c([N+](=O)[O-])c1OC)C(=O)OC2	102% (inactive) and 112% (inactive)
COc1ccc2nc3cc(Cl)ccc3c(NCCCNCCC(C)O)c2c1 (stereo not given)	4% (active)
CC(=O)OC[C@]12CCC(C)(C)C=C1[C@H]1CC[C@@H]3[C@@]4(C)CCCNC(C)(C)[C@@H]4CC[C@@]3(C)[C@]1(C)CC2	31.6% (inactive)
CCCc1cc(C(N)=S)ccn1	97.6% (inactive)
COc1cc(/C=C/C(=O)c2ccc(NC(=O)CSc3nnc(-c4cc(-c5ccccc5)nc5ccccc45)n3-c3ccccc3)cc2)cc(OC)c1OC	54.7% (inactive)
C=C(c1ccc(C(=O)O)cc1)c1cc2c(cc1C)C(C)(C)CCC2(C)C	93.2% (inactive) and 62.7% (inactive)
CC(=O)N1N=C(c2ccc(Nc3nc(Nc4ccc(F)cc4)nc(Nc4ccc(F)cc4)n3)cc2)CC1c1ccccc1 (stereo not given)	96.3% (inactive)
CCCCCO/N=C\c1c2c(O)c3c(O)c(C)c4c(c3c1O)C(=O)C(C)(O/C=C\C(OC)C(C)C(OC(C)=O)C(C)C(O)C(C)C(O)C(C)/C=C\C=C(\C)C(=O)N2)O4 (stereo not given)	2.51% (active)
Cc1cc(N2CCN(CC(=O)Nc3ccc4c(ccn4Cc4ccccc4)c3)CC2)nc(N2CCCCCC2)n1	5.17% (active)
N=C1/C(=C2\NC3C=CC=CC3S2)C(c2ccc(Cl)cc2)C2C(=O)N(c3ccccc3)C(=S)N12 (stereo not given)	107% (inactive)
CC(C)(C)c1cc(NC(=O)Nc2ccc(-c3cn4c(n3)sc3cc(OCCN5CCOCC5)ccc34)cc2)no1	-41.7% (active) and -1.96% (active)
CN1CCN(CCCN2c3ccccc3Sc3ccc(Cl)cc32)CC1	25.2% (inactive) and 35.9% (inactive)
C=C(C)[C@@H]1CC[C@]2(C(=O)N3CCN(C)CC3)CC[C@]3(C)[C@H](CC[C@@H]4[C@@]5(C)CC(CCCNC(C)=O)(CCCNC(C)=O)[C@H](OC(C)=O)C(C)(C)[C@@H]5CC[C@]43C)[C@@H]12	83% (inactive)
C[C@@H]1CC[C@@H]2[C@@H]1[C@H](OC(=O)/C=C/c1ccccc1)[C@]1(c3ccccc3)C[C@@H](NC(=O)CO)[C@@]2(C)O1	109% (inactive)
CCCCCCCCN(CCCCCCCC)CC(O)c1cc(Cl)ccc1OC (stereo not given)	38.7% (inactive)
C#Cc1cc(C(=O)Nc2ccc(CN3CCN(C)CC3)c(C(F)(F)F)c2)ccc1C	5.65% (active)
COc1ccc(-c2cc(-c3cc(OC)c(OC)c(OC)c3)c(C#N)c(=O)n2CCCCC(=O)O)cc1	99.4% (inactive)

Structure (SMILES)	growth
CC(C)(C)c1cc(C(C)(C)c2ccccc2)cc(Cc2cc(C(C)(C)c3ccccc3)cc(C(C)(C)C)c2O)c1O	93.3% (inactive)
O=C(CCCOc1ccc(Br)cc1)Nc1ncc(Cc2ccc(F)cc2)s1	49.1% (inactive)
Nc1ccc(-c2ccc(N)c(Br)c2)cc1Br	32% (inactive)
COc1ccc(-c2cc(=O)c3c(O)cc(O)cc3o2)cc1	110% (inactive) and 109% (inactive)
Clc1cccc(Nc2ncnc3ccc(-c4cncc(-n5cnnn5)c4)cc23)c1	74% (inactive)
OB(O)c1ccsc1-c1nc2ccc3[nH]ncc3c2c2c1CCCC2	45.9% (inactive)
N=C(N)c1ccc(-c2ccc(-c3ccc(F)cc3)s2)nc1	8.67% (active)
Nc1nc(N)c2c(n1)NC(c1ccc(Cl)cc1)CC(c1cccc(Nc3ccncc3)c1)=N2 (stereo not given)	21% (inactive)
O=C(/C=C/c1ccc(Cl)s1)c1ccc(Cl)s1	74.5% (inactive) and 94% (inactive)
O=C(NNc1ccccc1)c1ccccc1	85.5% (inactive) and 84.8% (inactive)
CN(C)C(=O)c1cc2cnc(Nc3ccc(-c4csc5c(=S)cc(N6CCOCC6)oc45)cc3)nc2n1C1CCCC1	5% (active)
COc1cc(/C=N/NC(=O)CCN2c3ccccc3Sc3ccccc32)cc(OC)c1OC	90% (inactive)
C/C=C(/C)C(=O)O[C@@H]1CC(C)(C)CC2C34OC(=O)[C@@]21CC[C@@]3(C)[C@]1(C)CCC2C(C)(C)C(=O)CC[C@]2(C)C1C[C@@H]4Cl (stereo not given in full)	98% (inactive)
Clc1ccc2c(c1)N(c1ncnc3ccc(-c4cnc5[nH]ccc5c4)cc13)CC2	3.75% (active)
CC1=C2[C@@H](CC1)[C@]1(C)O[C@@](C3CC3)(C[C@H]1OC(=O)CO)[C@H]2OC(=O)/C=C/c1ccccc1	89.5% (inactive)
O=C1/C(=C/c2ccccc2)CN(C(=O)C(Cl)Cl)C/C1=C\c1ccccc1	5.46% (active)
COc1cc(/C=C2/C=C(c3ccc(C(C)(C)C)cc3)N(CCc3ccc(S(N)(=O)=O)cc3)C2=O)cc(OC)c1OC	8.93% (active)
O=c1c2c([nH]c3ccccc13)CCCC2	102% (inactive) and 2.59% (active)

Same assay, conditions: 100 µM

Structure (SMILES)	growth
CC(=O)/C=C/c1ccc(N(C)Cc2ccc(C(C)(C)C)cc2)cc1	-10.7% (active)
O=C(/C=C/c1cccc(Oc2ccc(Cl)cc2)c1)c1ccccc1	-67% (active)
